Measured values from PubChem BioAssay (EPA / NIEHS).
Where a structure was tested more than once in an assay, its records may differ in their call. Calls of active or inactive are those of the source. How the source made its calls: active means hit-call score of the fitted dose curve at least 0.9, where 1 is the maximum; inactive means score below 0.9.

Tests used:
[1] = ATG_GRE_CIS: Attagene CIS-FACTORIAL HepG2 Assay for human Glucocorticoid Response Elements (GRE) (AID 2282947); details: HepG2 GRE cis-reporter, Attagene multiplex mRNA; actives raise or lower the signal
How it was run: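 Fluorescence intensity of reporter-specific cDNA fragments, separated by capillary electrophoresis, provides the signal. Constructs carry cis-regulating promoters in transiently transfected HepG2 liver cells; 24 h incubation; fitting is bidirectional against DMSO.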

[2] = ATG_ISRE_CIS: Attagene CIS-FACTORIAL HepG2 Assay for human Interferon Regulatory Factor 1 (IRF1) binding to an Interferon-Stimulated Response Element (ISRE) (AID 2282948); details: HepG2 ISRE cis-reporter (Attagene), mRNA transcription readout; actives raise or lower the signal
How it was run: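 Uses HepG2 liver cells transfected with cis-regulated reporters and measures mRNA 24 h post-dosing through RT-PCR, primer-extension labelling and capillary electrophoresis, with DMSO as negative control.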

[3] = ATG_M_32_CIS: Attagene CIS-FACTORIAL HepG2 Assay for M32 Transcription Factor (Internal Marker) (AID 2282949); details: HepG2 Attagene cis-factorial M32 reporter, mRNA; actives raise or lower the signal;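 further: background control marker of the multiplexed CIS panel rather than a real target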
How it was run: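 HepG2 human liver cells transiently transfected with cis-promoter-driven multiple reporter transcription units, dosed 24 h. Reporter mRNA quantified by RT-PCR, FAM-labelled primer extension, HpaI digest and capillary electrophoresis; bidirectional fit versus DMSO baseline.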

[4] = ATG_M_06_CIS: Attagene CIS-FACTORIAL HepG2 Assay for M06 Transcription Factor (Internal Marker) (AID 2282950); details: HepG2 Attagene CIS-FACTORIAL M06 internal marker reporter; actives raise or lower the signal
How it was run: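 One of many multiplexed endpoints: HepG2 reporter mRNA after 24 h dosing, detected by RT-PCR and capillary electrophoresis fluorescence; gain or loss of signal analysed against DMSO.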

[5] = molecular target: Hypoxia-inducible factor 1-alpha (Homo sapiens) (UniProt Q16665); assay: ATG_HIF1a_CIS: Attagene CIS-FACTORIAL HepG2 Assay for human Hypoxia Inducible Factor 1 (HIF1A) (AID 2282951); details: HepG2 Attagene cis-factorial HIF1a reporter transcription; actives raise or lower the signal
Hypoxia-inducible factor 1-alpha (Homo sapiens), sequence (Q16665 whole entry, looked up): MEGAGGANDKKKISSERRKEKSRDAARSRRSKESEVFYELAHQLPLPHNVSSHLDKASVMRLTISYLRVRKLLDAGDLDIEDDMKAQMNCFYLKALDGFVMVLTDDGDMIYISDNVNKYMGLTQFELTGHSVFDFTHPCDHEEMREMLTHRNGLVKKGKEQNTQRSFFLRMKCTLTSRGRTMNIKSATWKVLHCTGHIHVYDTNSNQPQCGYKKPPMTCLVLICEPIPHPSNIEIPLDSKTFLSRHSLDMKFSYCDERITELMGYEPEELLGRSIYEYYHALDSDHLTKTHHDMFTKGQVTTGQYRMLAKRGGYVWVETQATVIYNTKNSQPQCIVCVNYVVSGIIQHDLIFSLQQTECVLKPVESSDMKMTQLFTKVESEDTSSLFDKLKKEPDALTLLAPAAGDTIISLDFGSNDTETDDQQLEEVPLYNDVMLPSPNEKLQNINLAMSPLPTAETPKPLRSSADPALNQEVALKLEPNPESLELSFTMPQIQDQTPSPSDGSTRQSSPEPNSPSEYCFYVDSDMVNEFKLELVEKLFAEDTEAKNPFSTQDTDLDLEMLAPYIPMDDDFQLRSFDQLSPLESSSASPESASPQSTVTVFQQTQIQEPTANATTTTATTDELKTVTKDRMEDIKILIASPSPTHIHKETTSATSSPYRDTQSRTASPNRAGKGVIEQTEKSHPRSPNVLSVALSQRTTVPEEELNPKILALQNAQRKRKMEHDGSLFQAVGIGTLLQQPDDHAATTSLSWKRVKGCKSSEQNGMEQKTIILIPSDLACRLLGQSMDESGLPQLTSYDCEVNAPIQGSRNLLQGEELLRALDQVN
How it was run: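 HepG2 cells transiently transfected with multiple cis-regulated reporter transcription units measure endogenous transcription factor activity. After 24 h exposure, reporter mRNA is quantified by RT-PCR with 6-FAM labelling, HpaI digestion and capillary electrophoresis. Bidirectional fitting against DMSO.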

[6] = molecular target: Hepatocyte nuclear factor 6 (Homo sapiens) (UniProt Q9UBC0); assay: ATG_HNF6_CIS: Attagene CIS-FACTORIAL HepG2 Assay for human Hepatocyte Nuclear Factor 6 (HNF6) (AID 2282952); details: HepG2 Attagene cis-factorial HNF6 reporter transcription; actives raise or lower the signal
Hepatocyte nuclear factor 6 (Homo sapiens), sequence (Q9UBC0 whole entry, looked up): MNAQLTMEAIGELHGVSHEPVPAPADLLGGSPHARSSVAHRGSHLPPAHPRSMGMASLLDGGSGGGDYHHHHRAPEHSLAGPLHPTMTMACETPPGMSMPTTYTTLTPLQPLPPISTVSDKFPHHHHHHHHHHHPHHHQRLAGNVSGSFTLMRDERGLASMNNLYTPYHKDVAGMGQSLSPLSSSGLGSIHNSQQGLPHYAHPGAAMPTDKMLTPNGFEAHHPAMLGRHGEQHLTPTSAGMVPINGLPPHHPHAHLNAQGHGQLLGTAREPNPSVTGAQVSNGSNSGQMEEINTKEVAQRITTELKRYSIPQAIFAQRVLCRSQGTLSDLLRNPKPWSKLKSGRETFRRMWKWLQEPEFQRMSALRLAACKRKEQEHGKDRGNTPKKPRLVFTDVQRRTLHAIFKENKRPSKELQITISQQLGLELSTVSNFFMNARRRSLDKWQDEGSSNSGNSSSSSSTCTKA
How it was run: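 Endogenous transcription factor activity in human HepG2 liver cells was captured through cis-regulated reporter constructs. After 24 h treatment, reporter mRNA was measured by RT-PCR with capillary electrophoresis, and activity was fitted in both directions relative to DMSO.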

[7] = molecular target: Heat shock factor protein 1 (Homo sapiens) (UniProt Q00613); assay: ATG_HSE_CIS: Attagene CIS-FACTORIAL HepG2 Assay for human Heat Shock Transcription Factor 1 (HSE) (AID 2282953); details: HepG2 HSE cis-reporter, Attagene RNA transcription; actives raise or lower the signal
Heat shock factor protein 1 (Homo sapiens), sequence (Q00613 whole entry, looked up): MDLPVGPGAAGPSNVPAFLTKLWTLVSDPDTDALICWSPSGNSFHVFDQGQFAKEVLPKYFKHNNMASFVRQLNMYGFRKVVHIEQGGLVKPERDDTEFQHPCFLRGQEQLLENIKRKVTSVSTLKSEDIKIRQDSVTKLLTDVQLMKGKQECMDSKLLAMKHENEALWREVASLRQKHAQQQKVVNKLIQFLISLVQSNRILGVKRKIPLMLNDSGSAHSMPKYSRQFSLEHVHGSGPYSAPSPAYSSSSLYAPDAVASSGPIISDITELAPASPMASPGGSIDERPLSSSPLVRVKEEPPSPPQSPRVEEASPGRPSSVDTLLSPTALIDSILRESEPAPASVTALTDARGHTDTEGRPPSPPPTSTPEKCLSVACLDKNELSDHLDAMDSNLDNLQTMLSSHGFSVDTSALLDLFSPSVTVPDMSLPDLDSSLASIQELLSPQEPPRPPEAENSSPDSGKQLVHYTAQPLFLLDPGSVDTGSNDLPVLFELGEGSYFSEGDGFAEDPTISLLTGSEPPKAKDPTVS
How it was run: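 Using HepG2 with transfected cis-driven reporter constructs, compound effects on endogenous factor activity are scored as reporter mRNA change at 24 h. Detection: RT-PCR, HpaI digestion, capillary electrophoresis; bidirectional fitting to DMSO.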

[8] = ATG_MRE_CIS: Attagene CIS-FACTORIAL HepG2 Assay for human Metal Responsive Element (MRE) (AID 2282954); details: HepG2 MRE cis-reporter transcription, Attagene multiplex; actives raise or lower the signal
How it was run: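 Measured here is mRNA induction from an MRE cis-element reporter in HepG2 after 24 h, quantified by fluorescence of labelled RT-PCR products on capillary electrophoresis; gain- and loss-of-signal fits use DMSO as baseline.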

[9] = ATG_PBREM_CIS: Attagene CIS-FACTORIAL HepG2 Assay for human Phenobarbital-responsive Enhancer Module (PBREM) (AID 2282955); details: HepG2 PBREM cis-reporter, Attagene multiplexed transcription; actives raise or lower the signal
How it was run: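 HepG2 cells transiently transfected with multiple cis-regulated reporter units measure endogenous transcription factor activity; 24 h compound exposure. Reporter mRNA quantified by RT-PCR, fluorescent labelling, HpaI digestion and capillary electrophoresis; bidirectional fit versus DMSO.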

[10] = molecular target: Paired box protein Pax-6 (Homo sapiens) (UniProt P26367); assay: ATG_Pax6_CIS: Attagene CIS-FACTORIAL HepG2 Assay for human Paired Box 6 (PAX6) (AID 2282956); details: HepG2 CIS-FACTORIAL PAX6 reporter transcription, RNA readout; actives raise or lower the signal
Paired box protein Pax-6 (Homo sapiens), sequence (P26367 whole entry, looked up): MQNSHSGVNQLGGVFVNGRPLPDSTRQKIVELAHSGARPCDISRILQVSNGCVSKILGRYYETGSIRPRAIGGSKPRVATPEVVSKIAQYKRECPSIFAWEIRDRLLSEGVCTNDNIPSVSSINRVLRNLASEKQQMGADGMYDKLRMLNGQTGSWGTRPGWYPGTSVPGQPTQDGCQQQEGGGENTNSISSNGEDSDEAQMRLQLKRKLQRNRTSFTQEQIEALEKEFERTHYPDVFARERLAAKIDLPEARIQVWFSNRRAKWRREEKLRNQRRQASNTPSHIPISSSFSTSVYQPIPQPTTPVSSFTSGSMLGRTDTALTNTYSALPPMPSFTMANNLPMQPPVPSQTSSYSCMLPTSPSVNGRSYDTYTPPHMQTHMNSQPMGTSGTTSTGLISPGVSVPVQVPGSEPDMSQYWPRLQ
How it was run: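 DMSO-referenced bidirectional fits of reporter mRNA fluorescence; HepG2 with transient cis-promoter MRTUs, 24 h post-dose, RT-PCR plus capillary electrophoresis detection.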

[11] = ATG_PPRE_CIS: Attagene CIS-FACTORIAL HepG2 Assay for human Peroxisome Proliferator-activated Response Element (PPRE) (AID 2282958); details: HepG2 PPRE cis-element reporter, Attagene transcription factor profiling; actives raise or lower the signal
How it was run: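 HepG2 cells are transiently transfected with multiplexed cis-promoter reporter units to report endogenous PPAR activity. After 24 h dosing, reporter mRNA is read by RT-PCR and capillary electrophoresis. Fitting is bidirectional against DMSO.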

[12] = ATG_RORE_CIS: Attagene CIS-FACTORIAL HepG2 Assay for human RAR-related Orphan Receptor Element (RORE) (AID 2282959); details: HepG2 Attagene cis-factorial RORE reporter, mRNA; actives raise or lower the signal
How it was run: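 HepG2 cells carrying transiently transfected cis-regulated reporter units; RORE-driven reporter mRNA quantified 24 h post-dosing by RT-PCR, 6-FAM primer extension, HpaI digestion and capillary electrophoresis. Bidirectional fit versus DMSO.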

[13] = ATG_Sox_CIS: Attagene CIS-FACTORIAL HepG2 Assay for human SRY-box transcription factor (SOX) (AID 2282960); details: HepG2 Attagene cis-factorial SOX reporter, mRNA; actives raise or lower the signal
How it was run: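 HepG2 cells transiently transfected with multiple cis-regulated reporter units, then dosed for 24 h. Reporter mRNA quantified by RT-PCR, fluorescent labelling, HpaI digestion and capillary electrophoresis; bidirectional fit versus DMSO.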

[14] = molecular target: Transcription factor Sp1 (Homo sapiens) (UniProt P08047); assay: ATG_Sp1_CIS: Attagene CIS-FACTORIAL HepG2 Assay for human Specificity Protein 1 (Sp1) (AID 2282961); details: HepG2 Sp1 cis-reporter transcription, actives raise or lower the signal
Transcription factor Sp1 (Homo sapiens), sequence (P08047 whole entry, looked up): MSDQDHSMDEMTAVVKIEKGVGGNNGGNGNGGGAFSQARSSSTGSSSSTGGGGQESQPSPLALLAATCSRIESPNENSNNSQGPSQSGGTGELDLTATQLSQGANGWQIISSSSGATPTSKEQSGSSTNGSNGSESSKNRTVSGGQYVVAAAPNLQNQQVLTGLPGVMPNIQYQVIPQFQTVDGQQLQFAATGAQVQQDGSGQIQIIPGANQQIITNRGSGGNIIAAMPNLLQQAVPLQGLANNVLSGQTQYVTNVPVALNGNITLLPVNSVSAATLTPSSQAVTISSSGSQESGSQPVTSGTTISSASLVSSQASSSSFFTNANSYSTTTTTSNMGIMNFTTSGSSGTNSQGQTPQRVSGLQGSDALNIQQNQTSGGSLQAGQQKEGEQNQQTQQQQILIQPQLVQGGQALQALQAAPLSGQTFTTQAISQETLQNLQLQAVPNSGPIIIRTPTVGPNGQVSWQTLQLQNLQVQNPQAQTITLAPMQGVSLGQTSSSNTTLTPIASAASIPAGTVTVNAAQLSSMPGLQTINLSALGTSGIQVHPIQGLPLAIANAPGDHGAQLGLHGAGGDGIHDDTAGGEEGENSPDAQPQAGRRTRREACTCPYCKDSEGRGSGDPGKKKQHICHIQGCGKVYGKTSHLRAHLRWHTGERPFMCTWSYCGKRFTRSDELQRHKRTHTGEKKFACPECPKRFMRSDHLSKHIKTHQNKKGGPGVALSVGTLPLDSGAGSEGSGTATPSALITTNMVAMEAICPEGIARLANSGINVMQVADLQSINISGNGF
How it was run: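 HepG2 cells transiently transfected with multiplexed cis-regulated reporter constructs, chemical exposure 24 h. Reporter mRNA quantified by RT-PCR with capillary electrophoresis; bidirectional fit relative to DMSO.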

[15] = ATG_SREBP_CIS: Attagene CIS-FACTORIAL HepG2 Assay for human Sterol Regulatory Element Binding (SREBP) (AID 2282962); details: HepG2 Attagene cis-factorial SREBP reporter, mRNA; actives raise or lower the signal
How it was run: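 In this cis-format assay, HepG2 liver cells express reporters controlled by promoter elements responsive to native transcription factors. Exposure lasts 24 h; reporter mRNA fluorescence from capillary electrophoresis gives the signal, fitted bidirectionally against DMSO.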

[16] = molecular target: Signal transducer and activator of transcription 3 (Homo sapiens) (UniProt P40763); assay: ATG_STAT3_CIS: Attagene CIS-FACTORIAL HepG2 Assay for human Signal Transducer and Activator of Transcription 3 (STAT3) (AID 2282963); details: HepG2, Attagene cis-factorial STAT3 reporter transcription; actives raise or lower the signal
Signal transducer and activator of transcription 3 (Homo sapiens), sequence (P40763 whole entry, looked up, the tested form may be a part): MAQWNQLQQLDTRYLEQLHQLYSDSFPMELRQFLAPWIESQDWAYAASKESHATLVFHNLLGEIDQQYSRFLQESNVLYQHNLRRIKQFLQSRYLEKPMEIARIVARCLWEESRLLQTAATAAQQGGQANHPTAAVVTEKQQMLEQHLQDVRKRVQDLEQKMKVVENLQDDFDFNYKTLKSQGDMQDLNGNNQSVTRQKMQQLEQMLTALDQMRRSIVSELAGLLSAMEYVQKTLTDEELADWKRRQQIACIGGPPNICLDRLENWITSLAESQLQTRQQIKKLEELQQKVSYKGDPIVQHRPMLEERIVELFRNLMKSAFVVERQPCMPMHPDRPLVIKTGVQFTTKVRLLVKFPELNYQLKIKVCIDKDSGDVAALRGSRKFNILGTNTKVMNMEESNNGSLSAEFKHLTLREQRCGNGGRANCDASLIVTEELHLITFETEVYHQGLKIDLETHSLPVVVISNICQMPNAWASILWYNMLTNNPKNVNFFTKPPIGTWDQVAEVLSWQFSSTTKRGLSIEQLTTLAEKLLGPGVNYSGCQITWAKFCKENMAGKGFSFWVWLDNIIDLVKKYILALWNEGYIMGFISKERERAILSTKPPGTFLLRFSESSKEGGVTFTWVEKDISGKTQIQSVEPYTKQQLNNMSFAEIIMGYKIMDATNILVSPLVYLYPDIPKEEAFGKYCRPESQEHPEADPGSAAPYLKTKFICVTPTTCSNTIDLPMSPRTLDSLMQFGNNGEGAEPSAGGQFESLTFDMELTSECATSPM
How it was run: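 Fluorescence intensity of 6-FAM-labelled reporter fragments, separated by capillary electrophoresis after RT-PCR, gave the signal. Cells were HepG2 transfected with cis-element reporter units and treated 24 h; fitting was bidirectional relative to DMSO.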

[17] = ATG_TA_CIS: Attagene CIS-FACTORIAL HepG2 Assay for human TA Basal Promoter (AID 2282964); details: HepG2 Attagene CIS-factorial TA basal promoter reporter; actives raise or lower the signal
How it was run: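 Transient MRTU transfection of HepG2 preceded 24 h compound exposure. Reporter mRNA levels were then read by RT-PCR with capillary electrophoresis, and this background-control endpoint was fitted bidirectionally to DMSO.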

[18] = ATG_TCF_b_cat_CIS: Attagene CIS-FACTORIAL HepG2 Assay for human T-Cell-Factor with beta-catenin (TCF/b-cat) (AID 2282965); details: HepG2 TCF/beta-catenin cis-reporter transcription, actives raise or lower the signal
How it was run: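 HepG2, transient MRTU transfection, cis-element-driven reporters (endogenous TFs). 24 h compound exposure. Readout: reporter mRNA by RT-PCR + 6-FAM primer extension, HpaI digest, capillary electrophoresis. Gain/loss fit vs DMSO baseline.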

[19] = ATG_PXRE_CIS: Attagene CIS-FACTORIAL HepG2 Assay for human Pregnane X Receptor Element (PXRE) (AID 2282957); details: HepG2 Attagene CIS-FACTORIAL PXRE reporter, mRNA; actives raise or lower the signal
How it was run: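 Endogenous transcription factor activity in HepG2 was gauged through induction of reporter mRNA driven by a cis-regulating promoter element, sampled 24 h post-treatment. Activity was fitted in both directions against DMSO negative control.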

Measured: AC50

Cc1ccc(C(C)C)cc1
inactive: [1] | [2] | [3] | [4] | [5] | [6] | [7] | [8] | [9] | [10] | [11] | [12] | [13] | [14] | [15] | [16] | [17] | [18]

OCCO
inactive: [2] | [3] | [4] | [6] | [7] | [8] | [9] | [10] | [11] | [13] | [14] | [15] | [16] | [17] | [18]
active: [5] 51.2 µM

c1ccc2ccccc2c1
inactive: [2] | [3] | [4] | [5] | [6] | [7] | [8] | [10] | [19] | [11] | [12] | [13] | [14] | [15] | [16] | [17] | [18]
active: [6] 100 µM

CN1C(=O)CC[C@H]1c1cccnc1
inactive: [2] | [3] | [4] | [6] | [7] | [8] | [9] | [10] | [19] | [12] | [13] | [14] | [15] | [16] | [17] | [18]

COc1ccc2cc(S(=O)(=O)N[C@H](CC(=O)N[C@H](Cc3ccc(CN4[C@H](C)CCC[C@@H]4C)cc3)C(=O)N(C)C(C)C)c3ccc4c(c3)OCO4)ccc2c1
active: [2] 11 µM | [5] 1.38 µM | [8] 11 µM | [15] 564 nM | [17] 11 µM | [18] 11.2 µM
inactive: [1] | [3] | [4] | [6] | [7] | [9] | [10] | [11] | [12] | [13] | [14] | [16]

CC(O)CC(C)(C)O (configuration not stated)
inactive: [1] | [2] | [3] | [4] | [5] | [6] | [7] | [8] | [10] | [12] | [13] | [14] | [15] | [16] | [17] | [18]
